Source: PubChem BioAssay AID1211 (NMMLSC, 2008)
Calls of active or inactive are those of the source. The rule behind the calls is not given here.

Target: Estrogen receptor (Homo sapiens) (UniProt P03372)
Assay: displacement of fluorescent estrogen from ERalpha – cell-based, Cos7 ERalpha-GFP, flow cytometry, primary screen (AID 1211);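 note: 0% = DMSO vehicle wells and 100% = no E2-Alexa633 signal left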
Conditions: fluorescent ligand competition, stronger effect = higher value

Chain of Estrogen receptor (Homo sapiens) (P03372 whole entry, looked up): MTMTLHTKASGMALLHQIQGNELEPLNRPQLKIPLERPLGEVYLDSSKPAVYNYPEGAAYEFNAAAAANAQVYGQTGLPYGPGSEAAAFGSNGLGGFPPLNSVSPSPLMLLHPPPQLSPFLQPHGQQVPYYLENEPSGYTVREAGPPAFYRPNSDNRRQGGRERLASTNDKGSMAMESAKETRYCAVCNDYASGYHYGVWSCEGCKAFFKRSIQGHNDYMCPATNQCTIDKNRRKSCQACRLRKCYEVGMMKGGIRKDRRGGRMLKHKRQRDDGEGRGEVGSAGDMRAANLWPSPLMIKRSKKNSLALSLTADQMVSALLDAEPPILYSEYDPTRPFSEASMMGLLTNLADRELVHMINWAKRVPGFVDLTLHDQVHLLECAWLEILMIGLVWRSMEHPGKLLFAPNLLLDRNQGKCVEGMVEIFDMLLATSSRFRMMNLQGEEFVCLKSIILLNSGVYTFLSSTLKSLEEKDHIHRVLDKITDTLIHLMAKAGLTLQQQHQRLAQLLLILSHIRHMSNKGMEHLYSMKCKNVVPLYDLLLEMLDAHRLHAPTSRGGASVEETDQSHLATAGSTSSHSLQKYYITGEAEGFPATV

SMILES | inhibition of ligand binding (at 10 µM) | inhibition of ligand binding (binding inhibition, at 0.1 µM)
c1ccc(-c2nnc3sc(Cc4cccs4)nn23)cc1 | 28% (inactive) | 13%
Nc1ccc2nn(-c3cccc4ccccc34)nc2c1 | 0% (inactive) | 12%
O=C(COC(=O)CCC(=O)c1cccs1)NCc1ccco1 | 42% (active) | 74%
O=C1C(c2ccnc3ccccc23)=C(O)c2ccccc21 | 26% (inactive) | 28%
CCOC(=O)c1c(C)[nH]c(C)c1C(=O)CSc1nnc(-c2cc(OC)c(OC)c(OC)c2)o1 | 57% (inactive) | 38%
CCCSc1nc(C)c(-c2csc(C(C#N)=C3CCCC3)n2)cc1C#N | 37% (inactive) | 44%
O=c1oc2ccccc2n1CCn1c2ccccc2c2nc3ccccc3nc21 | 27% (inactive) | 28%
COc1cc(/C=N/N2CCN(C3c4ccccc4-c4ccccc43)CC2)ccc1O | 36% (inactive) | 15%
Cc1ccccc1CSCC(=O)NC(=O)NCc1ccco1 | 53% (inactive) | 27%
Cc1cccn2c(=O)c3cc(C(=O)O)n(C)c3nc12 | 33% (inactive) | 17%
COc1ccccc1C(=O)Nc1nc(-c2cccs2)c(NC(C)=O)s1 | 29% (inactive) | 25%
Cc1ccc2c(c1)c(=O)c1c3n2CCN(C(=O)CCl)C3CC1 (stereo not given) | 21% (inactive) | 26%
Cc1occc1C(=O)NCc1cccc(CNC(=O)c2ccoc2C)c1 | 39% (inactive) | 26%
COc1ccccc1N1CCN(C(=O)c2ccc3nc(-c4ccco4)c(-c4ccco4)nc3c2)CC1 | 36% (active) | 82%
O=C1C2CC=C(Cl)CC2C(=O)N1CCCCCCN1C(=O)C2CC=C(Cl)CC2C1=O (stereo not given) | 36% (inactive) | 34%
